# Measured values published in PubChem BioAssay.
# The source made the active and inactive calls.
# How the values were obtained:
# Albumin (Bos taurus) = Albumin (Bos taurus) (UniProt P02769); test: bovine serum albumin binders on microarray, profiling panel, artefact control for SMM control protein annotation, biochemical, small-molecule microarray, Alexa647 label, 635/667 nm fluorescence (AID 1118); conditions: BSA-A647 binding, fluorescence 635 nm, higher = more signal;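 note: score merges 667 nm emission intensity and signal-to-noise per printed compound spot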
# [1] = small-molecule microarray binders of probe aXIP, primary screen, biochemical, NeuroSMM set, 635/667 nm fluorescence (AID 1119); conditions: higher = more signal, called active from +8 up or from −8 down;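 note: probe is the protein aXip251-270 applied at 1 µg/mL to compound-printed slides; binding of probe to printed compounds measured as 667 nm fluorescence plus signal to noise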
# [2] = small-molecule binders of probe aNOTCH3, primary screen, biochemical, small-molecule microarray, 635/667 nm fluorescence (AID 1120); conditions: higher = more signal;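 note: probe is a biotin-tagged antibody raised against NOTCH3 rather than NOTCH3 protein; score merges spot fluorescence near 667 nm with spot signal to noise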
# [3] = small-molecule binders of probe aNOTCH2, primary screen, biochemical, small-molecule microarray, 635/667 nm fluorescence (AID 1121); conditions: higher = more signal;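 note: score merges feature fluorescence read at 667 nm with its signal to noise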
# [4] = target: Carbonic anhydrase 2 (Homo sapiens) (UniProt P00918); test: CAII small-molecule binders, profiling panel, biochemical, small-molecule microarray, Alexa647-labelled CAII (AID 1122); conditions: CAII-A647 binding fluorescence, higher = more signal
# [5] = COS7 lysate on small-molecule microarray, probe aHis, 635 nm (AID 1123); conditions: COS7 cell lysate, fluorescence, higher = more signal;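 note: z-score combines 667nm fluorescence intensity with signal-to-noise per printed compound spot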
# [6] = compound binding in COS7 lysate, probe aLAP1, primary screen, cell lysate, small-molecule microarray (AID 1124); conditions: probe aLAP1, fluorescence, higher = more signal;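 note: lysate comes from COS7 cells expressing LAP1 and is applied at 0.3 µg/mL; score merges spot fluorescence near 667 nm with signal-to-noise over triplicate slides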
# Sam68 (KHDRBS1) = test: Sam68 small-molecule binders, primary screen, biochemical, small-molecule microarray, 635 nm fluorescence (AID 1125); conditions: small-molecule microarray binding, higher = more signal;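 note: score merges 667 nm channel intensity with signal to noise over triplicate slides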
# [7] = test system: Chordin-like protein 2 (CHRDL2); test: CHRDL2 small-molecule binders, primary screen, biochemical, small-molecule microarray, 635 nm fluorescence (AID 1126); conditions: small-molecule microarray binding, fluorescence 635 nm; higher = more signal;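 note: printed compound slides probed with Chrdl2 protein at 4 µg/mL for 1 h at 4 C; score merges 667 nm emission intensity with signal to noise over three replicate slides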
# [8] = target: Concanavalin-A (Canavalia ensiformis) (UniProt P02866); test: ConA small-molecule binders, primary screen, artefact control for SMM control protein annotation, biochemical, small-molecule microarray, Alexa647 label, 635 nm (AID 1127); conditions: ConA-A647 binding fluorescence, higher = more signal;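 note: z combines 667 nm emission intensity with signal-to-noise across three replicate slides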
# [9] = anti-His antibody binders, primary screen, artefact control for SMM control protein annotation, biochemical, small-molecule microarray, 635 nm fluorescence (AID 1128); conditions: anti-His Alexa647 antibody binding, higher = more signal;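 note: score merges feature fluorescence with signal-to-noise for each printed compound spot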
# [10] = test system: Human papillomavirus type 1a E7 protein (residues 1-88); test: HPV1a E7 small-molecule binders, primary screen, biochemical, small-molecule microarray, residues 1-88, 635 nm (AID 1129); conditions: small-molecule microarray binding, fluorescence 635 nm; higher = more signal
# [11] = target: Focal adhesion kinase 1 (Homo sapiens) (UniProt Q05397); test: small-molecule microarray binders of FAK, primary screen, biochemical, 635/667 nm fluorescence, BSA, DTT (AID 1130); conditions: PTK2 binding, 635 nm fluorescence, higher = more signal;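 note: composite of spot emission at 667 nm and signal to noise over triplicate slides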
# [12] = test system: Fibrinogen (Alexa647-labelled); test: fibrinogen binders on compound microarrays, profiling panel, artefact control for SMM control-protein annotation, biochemical, small-molecule microarray, 635/667 nm fluorescence (AID 1131); conditions: fibrinogen-A647 binding fluorescence, higher = more signal;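 note: z-score merges 667 nm fluorescence with per-spot signal-to-noise over triplicate slides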
# [13] = target: Follistatin (Homo sapiens) (UniProt P19883); test: follistatin binders on small-molecule microarrays, primary screen, biochemical, small-molecule microarray, 635/667 nm fluorescence (AID 1132); conditions: FST binding, 635 nm fluorescence, higher = more signal
# [14] = target: Fibroblast growth factor 2 (Homo sapiens) (UniProt P09038); test: FGF2 binders on small-molecule microarrays, primary screen, biochemical, small-molecule microarray, 635/667 nm fluorescence (AID 1133); conditions: small-molecule microarray binding, FGF2, fluorescence 635/667; higher = more signal
# [15] = mitochondrial membrane potential change in A549 cells, profiling panel, cell-based, JC-1 fluorescence, basal, 24 h, 100 nL (AID 1138); conditions: higher = more signal;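 note: A549 lung adenocarcinoma cells under basal conditions with no added stimulus; test concentration not given here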
# Lefty1 = Lefty1 binders on small-molecule microarrays, primary screen, biochemical, small-molecule microarray, 635/667 nm fluorescence (AID 1139); conditions: small-molecule microarray binding, fluorescence 635/667; higher = more signal
# [16] = test system: wheat germ agglutinin (Triticum aestivum), Alexa647-labelled; test: wheat germ agglutinin binders on compound microarrays, profiling panel, artefact control for SMM control-protein annotation, biochemical, small-molecule microarray, 635/667 nm fluorescence (AID 1140); conditions: WGA-A647 binding, 635 nm fluorescence, higher = more signal;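 note: score merges 667 nm feature emission with signal to noise over triplicate slides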
# [17] = target: Luciferin 4-monooxygenase (Photinus pyralis) (UniProt P08659); test: firefly luciferase enzyme inhibitors, primary screen, biochemical, luminescence, purified enzyme, 2006 set (AID 1141); conditions: SteadyGlo luminescence, 30 min, higher = more signal, called active from +8 up or from −8 down;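 note: cell-free assay with purified firefly luciferase at 100 ng per well in PBS; test concentration not given here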
# Luciferin 4-monooxygenase (Photinus pyralis), sequence (P08659 whole entry, looked up): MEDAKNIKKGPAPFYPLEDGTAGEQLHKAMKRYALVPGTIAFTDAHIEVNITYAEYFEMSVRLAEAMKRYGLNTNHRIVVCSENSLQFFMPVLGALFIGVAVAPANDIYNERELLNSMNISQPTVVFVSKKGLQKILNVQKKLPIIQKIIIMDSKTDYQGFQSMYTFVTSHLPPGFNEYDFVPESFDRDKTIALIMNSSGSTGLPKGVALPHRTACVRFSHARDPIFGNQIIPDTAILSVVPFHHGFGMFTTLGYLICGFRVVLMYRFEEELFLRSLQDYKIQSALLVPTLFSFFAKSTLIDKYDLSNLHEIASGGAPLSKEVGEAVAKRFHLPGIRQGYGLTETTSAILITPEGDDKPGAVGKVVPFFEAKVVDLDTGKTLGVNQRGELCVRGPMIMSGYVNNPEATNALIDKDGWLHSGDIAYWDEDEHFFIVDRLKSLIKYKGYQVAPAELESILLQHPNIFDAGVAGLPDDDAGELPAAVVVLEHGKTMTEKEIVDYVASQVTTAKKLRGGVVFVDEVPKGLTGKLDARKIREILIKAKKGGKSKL
# Albumin (Bos taurus), sequence (P02769 whole entry, looked up): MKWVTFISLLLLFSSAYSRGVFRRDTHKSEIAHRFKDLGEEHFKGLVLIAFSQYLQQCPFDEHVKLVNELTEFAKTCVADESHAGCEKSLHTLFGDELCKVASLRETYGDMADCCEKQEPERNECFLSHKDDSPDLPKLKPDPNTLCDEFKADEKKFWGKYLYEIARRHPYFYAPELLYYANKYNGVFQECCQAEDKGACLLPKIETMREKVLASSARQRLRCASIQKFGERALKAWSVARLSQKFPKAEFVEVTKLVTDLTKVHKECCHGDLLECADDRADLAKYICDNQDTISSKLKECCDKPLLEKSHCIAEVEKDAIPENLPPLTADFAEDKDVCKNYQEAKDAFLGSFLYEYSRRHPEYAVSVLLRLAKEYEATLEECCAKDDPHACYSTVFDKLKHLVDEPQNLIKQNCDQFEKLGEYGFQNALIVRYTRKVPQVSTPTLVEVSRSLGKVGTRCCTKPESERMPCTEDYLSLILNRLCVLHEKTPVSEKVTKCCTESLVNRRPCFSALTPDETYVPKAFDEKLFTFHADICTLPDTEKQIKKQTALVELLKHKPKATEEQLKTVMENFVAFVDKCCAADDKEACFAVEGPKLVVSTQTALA
# Fibroblast growth factor 2 (Homo sapiens), sequence (P09038 whole entry, looked up): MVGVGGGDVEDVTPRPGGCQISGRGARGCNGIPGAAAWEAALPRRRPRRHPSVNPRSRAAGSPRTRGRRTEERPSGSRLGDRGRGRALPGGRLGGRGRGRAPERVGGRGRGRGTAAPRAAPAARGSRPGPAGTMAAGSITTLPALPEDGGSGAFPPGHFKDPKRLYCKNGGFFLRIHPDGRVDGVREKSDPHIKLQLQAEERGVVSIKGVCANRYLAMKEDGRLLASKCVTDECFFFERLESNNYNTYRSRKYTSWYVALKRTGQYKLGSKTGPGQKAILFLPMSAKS
# Concanavalin-A (Canavalia ensiformis), sequence (P02866 whole entry, looked up): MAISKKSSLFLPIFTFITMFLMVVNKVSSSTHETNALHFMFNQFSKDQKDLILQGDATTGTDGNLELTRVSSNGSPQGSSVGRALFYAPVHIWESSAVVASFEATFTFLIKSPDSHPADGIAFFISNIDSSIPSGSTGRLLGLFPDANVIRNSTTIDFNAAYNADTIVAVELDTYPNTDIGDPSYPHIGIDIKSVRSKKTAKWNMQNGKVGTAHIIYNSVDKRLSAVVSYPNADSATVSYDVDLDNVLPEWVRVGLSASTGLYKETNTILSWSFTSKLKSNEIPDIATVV
# Follistatin (Homo sapiens), sequence (P19883 whole entry, looked up): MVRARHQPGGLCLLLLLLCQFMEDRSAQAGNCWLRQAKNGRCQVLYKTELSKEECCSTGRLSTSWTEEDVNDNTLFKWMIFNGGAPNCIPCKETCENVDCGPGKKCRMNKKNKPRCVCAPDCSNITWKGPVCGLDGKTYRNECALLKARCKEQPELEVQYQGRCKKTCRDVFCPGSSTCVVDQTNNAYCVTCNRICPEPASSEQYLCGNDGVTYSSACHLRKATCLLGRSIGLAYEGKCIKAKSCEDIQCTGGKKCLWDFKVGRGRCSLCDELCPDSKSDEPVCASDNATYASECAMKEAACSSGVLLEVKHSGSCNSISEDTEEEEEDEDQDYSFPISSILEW
# Focal adhesion kinase 1 (Homo sapiens), sequence (Q05397 whole entry, looked up): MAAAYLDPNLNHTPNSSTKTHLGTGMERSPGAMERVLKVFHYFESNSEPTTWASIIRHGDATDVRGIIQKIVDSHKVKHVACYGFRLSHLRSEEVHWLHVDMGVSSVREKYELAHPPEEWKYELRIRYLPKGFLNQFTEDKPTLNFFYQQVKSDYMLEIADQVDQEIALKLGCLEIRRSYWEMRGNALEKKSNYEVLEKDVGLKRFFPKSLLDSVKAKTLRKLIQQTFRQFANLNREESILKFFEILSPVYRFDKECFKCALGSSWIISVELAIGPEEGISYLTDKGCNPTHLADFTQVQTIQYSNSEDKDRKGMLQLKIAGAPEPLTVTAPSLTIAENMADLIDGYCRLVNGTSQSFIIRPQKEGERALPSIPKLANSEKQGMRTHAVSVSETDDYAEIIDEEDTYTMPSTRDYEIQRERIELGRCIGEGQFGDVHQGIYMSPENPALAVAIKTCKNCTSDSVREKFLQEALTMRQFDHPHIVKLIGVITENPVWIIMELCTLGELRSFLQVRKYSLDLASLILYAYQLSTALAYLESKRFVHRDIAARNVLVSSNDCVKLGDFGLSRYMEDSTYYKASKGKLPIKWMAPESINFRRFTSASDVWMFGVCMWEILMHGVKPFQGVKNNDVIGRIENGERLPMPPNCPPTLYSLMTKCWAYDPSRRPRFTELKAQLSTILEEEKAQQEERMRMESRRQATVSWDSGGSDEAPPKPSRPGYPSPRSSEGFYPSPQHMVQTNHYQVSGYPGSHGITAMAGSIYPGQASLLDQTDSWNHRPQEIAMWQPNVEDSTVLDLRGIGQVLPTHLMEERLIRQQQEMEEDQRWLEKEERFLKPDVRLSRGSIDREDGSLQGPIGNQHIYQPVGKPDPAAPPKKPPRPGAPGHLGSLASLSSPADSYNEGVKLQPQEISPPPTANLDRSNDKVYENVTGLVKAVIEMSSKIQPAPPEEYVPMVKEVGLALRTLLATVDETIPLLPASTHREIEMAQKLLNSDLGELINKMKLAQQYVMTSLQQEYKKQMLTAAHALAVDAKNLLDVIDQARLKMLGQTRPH
SMILES,composite z-score (Albumin (Bos taurus)),composite Z-score [1],composite z-score [2],composite z-score [3],composite z-score [4],composite z-score [5],composite z-score [6],composite z-score (Sam68 (KHDRBS1)),composite z-score [7],composite z-score [8],composite z-score [9],composite z-score [10],composite z-score [11],composite z-score [12],composite z-score [13],composite z-score [14],z-score [15],composite z-score (Lefty1),composite z-score [16],z-score [17]
NC(=O)NCC#Cc1ccc2c(c1)[C@]1(C(=O)N2)[C@H](c2ccc(O)cc2)N2[C@H](c3ccccc3)[C@H](c3ccccc3)OC(=O)[C@H]2[C@@H]1C(N)=O,-0.624,0.251 (inactive),-0.279,0.104,0.263,0.409,-0.0995,-0.144,-0.162,-0.608,0.184,-1.21,-0.549,-0.934,-0.0645,-0.219,-0.65,-0.295,-0.784,-0.22 (inactive)
COc1cc(C(O)C2C=CC3C(=O)NC(=O)C3N2Nc2ccc(Cl)cc2Cl)cc(OC)c1OC (stereo not given),0.254,-0.762 (inactive),0.454,0.0956,0.752,2.99,0.115,0.79,-0.0696,1.05,1.32,1.24,0.105,0.866,1.14,-0.0812,0.275,0.286,0.871,-0.0332 (inactive)
COCCOC(=O)N1C(=O)[C@@]2(c3cc(C#Cc4ccc(OC)cc4)ccc31)[C@H](C(=O)N1CCc3cc(OC)c(OC)cc3C1)[C@H]1C(=O)O[C@H](c3ccccc3)[C@H](c3ccccc3)N1[C@@H]2c1ccc(OCCO)cc1,-0.121,-0.527 (inactive),0.0271,-0.149,0.22,-0.0346,0.0459,1.23,0.598,1.09,0.839,1.13,0.5,0.195,1.19,1.3,-1.79,0.88,0.596,-1.23 (inactive)
O=C1N(Cc2ccccc2)c2ccccc2[C@H]2OC(c3ccc(OCCCO)cc3)=N[C@@]12CCS(=O)(=O)c1ccccc1,0.273,-0.313 (inactive),0.0538,-0.112,0.692,2.83,0.948,1.29,0.376,0.54,1.68,1.25,1.06,0.984,1.2,1.36,-1.26,0.689,0.726,-0.202 (inactive)
NC(=O)[C@H]1[C@@H]2C(=O)O[C@@H](c3ccccc3)[C@@H](c3ccccc3)N2[C@@H](c2ccc(O)cc2)[C@]12C(=O)Nc1ccc(C#CC3(O)CCCCCC3)cc12,0.0474,0.467 (inactive),0.205,-0.0859,0.51,2.63,0.807,1.29,0.412,1.12,1.55,1.23,0.505,0.946,1.24,1.58,-1.43,0.889,0.949,0.268 (inactive)
C[C@]12C(=O)N(CCCO)[C@@H]3C(=O)N(c4ccc(Cl)cc4)CC=CC31O[C@@H]1/C=C\CCCOC(=O)C12 (stereo not given in full),0.309,0.264 (inactive),-0.305,-0.118,0.883,1.46,0.492,0.518,-1.38,-0.743,2.25,-0.549,0.438,-2.51,-0.804,-1.72,0.202,-0.68,1.13,-0.299 (inactive)
C=C[C@@H](O)[C@H]1CC(c2ccccc2)=NO1,-0.596,0.303 (inactive),-0.1,-0.084,-0.0997,-0.322,-0.156,-0.542,0.647,0.334,0.103,-0.565,-0.0062,-0.0611,-0.16,-0.121,1.12,-0.0793,-0.288,-1.53 (inactive)
CCCNC(=O)[C@@]1(Sc2ccc(C)cc2)CC(=O)N(Cc2ccccc2)[C@@H]1c1ccc(CO)cc1I,-0.793,-0.163 (inactive),0.147,-0.115,0.405,0.644,1.01,0.827,0.678,0.082,0.381,0.561,0.0147,-0.122,1.38,1.16,0.651,0.427,0.996,0.0043 (inactive)
CN(C)CCCNC(=O)[C@@]1(Cc2ccccc2I)c2ccccc2C(=O)N(Cc2ccccc2Cl)[C@H]1c1ccc(CO)cc1,0.827,-0.175 (inactive),0.175,0.2,0.522,1.44,0.507,-0.035,-1.09,1.09,-0.528,1.08,0.224,0.788,-0.292,-0.717,-1.18,-0.615,0.73,0.122 (inactive)
C[C@H]1NC(=O)C([C@@H](C)OCc2ccccc2)NC(=O)[C@@]23C(=O)N[C@@H](Cc4ccccc4)C2[C@H](C)[C@@]2(C)O[C@H]2C3/C=C/CC/C=C/CNC1=O (stereo not given in full),0.506,-0.169 (inactive),-0.0647,-0.0131,0.665,-0.308,0.03,-0.389,0.634,-1.38,-0.342,-0.413,-0.305,0.42,0.607,0.588,-0.198,0.331,0.384,-0.749 (inactive)
COCCOC(=O)N1C(=O)[C@@]2(c3ccccc31)[C@H](c1ccccc1OCCO)N1[C@H](c3ccccc3)[C@H](c3ccccc3)OC(=O)[C@H]1[C@@H]2C(=O)N1CCc2cc(OC)c(OC)cc2C1,-0.274,0.511 (inactive),0.0833,-0.0176,0.335,0.51,0.0553,1.27,0.475,1.18,1.14,0.659,0.413,0.457,1.27,1.36,-1.03,0.756,0.435,-0.209 (inactive)
